Experimental data taken from PubChem BioAssay (NCATS).
Inconclusive results are not listed. Values without a mark were called inactive. Activity calls are given as the source filed them. Calls come from the whole dose curve; as a rule, active = well fitted curve in the direction sought with a large enough effect; inconclusive = small, poorly fitted or top-dose-only effect, or another doubt; inactive = no such curve, though single readings can be large; an effect the other way counts as inactive or inconclusive.

Assays:
[1] = Quantitative High-Throughput drug screen in 47 multiple myeloma cell lines against the NCATS MIPE library collection: KMS12BM_JCRB cell viability assay (AID 1918971); note: nearly all actives have a fitted effect of over 35% in size
Procedure, shortened: (§1)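 Approved and investigational drugs from MIPE 4.0 were added by pin tool to 500 cells per well. After 48 hours at 37C, ATP-based CellTiter-Glo luminescence indicated remaining viability.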

[2] = Quantitative High-Throughput drug screen in 47 multiple myeloma cell lines against the NCATS MIPE library collection: KMS12PE_JCRB cell viability assay (AID 1918972); note: nearly all actives have a fitted effect of over 30% in size
Procedure, shortened: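 CellTiter-Glo luminescence (ATP) after 48 h compound exposure, 37C/5% CO2; 500 cells/well; MIPE 4.0 approved/investigational drugs pinned in; DMSO = 100%, media only = 0% viability.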

[3] = Quantitative High-Throughput drug screen in 47 multiple myeloma cell lines against the NCATS MIPE library collection: KMS20_JCRB cell viability assay (AID 1918973); note: nearly all actives have a fitted effect of over 45% in size
Procedure, shortened: (§2)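 CellTiter-Glo ATP luminescence gave viability after 48 h compound treatment at 37C of 500 multiple myeloma cells per well. Normalisation used DMSO-only wells as 100% and media-only wells as 0% viability; primary qHTS of approved and investigational drugs.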

[4] = Quantitative High-Throughput drug screen in 47 multiple myeloma cell lines against the NCATS MIPE library collection: KMS21BM_JCRB cell viability assay (AID 1918974); settings: ATP luminescence, 48 h; viability: at 45.8 µM (top of the series)
Procedure, shortened: as §2

[5] = Quantitative High-Throughput drug screen in 47 multiple myeloma cell lines against the NCATS MIPE library collection: KMS26_JCRB cell viability assay (AID 1918975); note: nearly all actives have a fitted effect of over 45% in size
Procedure, shortened: as §1

[6] = Quantitative High-Throughput drug screen in 47 multiple myeloma cell lines against the NCATS MIPE library collection: MOLP8_DSMZ cell viability assay (AID 1918977); note: nearly all actives have a fitted effect of over 45% in size
Procedure, shortened: (§3)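 500 cells/well; MIPE 4.0 drugs pin-transferred; 48 h, 37C, 5% CO2. CellTiter-Glo, 5 min RT, luminescence. Controls: DMSO 100%, media 0%.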

[7] = Quantitative High-Throughput drug screen in 47 multiple myeloma cell lines against the NCATS MIPE library collection: NCIH929_DSMZ cell viability assay (AID 1918978); note: nearly all actives have a fitted effect of over 35% in size
Procedure, shortened: as §3

[8] = Quantitative High-Throughput drug screen in 47 multiple myeloma cell lines against the NCATS MIPE library collection: OCIMY1_PLB cell viability assay (AID 1918979); note: nearly all actives have a fitted effect of over 35% in size
Procedure, shortened: as §3

[9] = Quantitative High-Throughput drug screen in 47 multiple myeloma cell lines against the NCATS MIPE library collection: MM1S_ATCC cell viability assay (AID 1918980); note: nearly all actives have a fitted effect of over 45% in size
Procedure, shortened: as §3

[10] = Quantitative High-Throughput drug screen in 47 multiple myeloma cell lines against the NCATS MIPE library collection: MM1R_ATCC cell viability assay (AID 1918981); note: nearly all actives have a fitted effect of over 35% in size
Procedure, shortened: as §3

[11] = Quantitative High-Throughput drug screen in 47 multiple myeloma cell lines against the NCATS MIPE library collection: KMS28PE_JCRB cell viability assay (AID 1918983); note: nearly all actives have a fitted effect of over 35% in size
Procedure, shortened: as §3

[12] = Quantitative High-Throughput drug screen in 47 multiple myeloma cell lines against the NCATS MIPE library collection: OCIMY7_PLB cell viability assay (AID 1918987); settings: OCI-MY7 myeloma viability, CellTiter-Glo ATP, 48 h; viability (% of DMSO): at 45.8 µM (top of the series); note: nearly all actives have a fitted effect of over 65% in size
Procedure, shortened: as §3

[13] = Quantitative High-Throughput drug screen in 47 multiple myeloma cell lines against the NCATS MIPE library collection: OPM1_PLB cell viability assay (AID 1918989); note: nearly all actives have a fitted effect of over 40% in size
Procedure, shortened: as §3

[14] = Quantitative High-Throughput drug screen in 47 multiple myeloma cell lines against the NCATS MIPE library collection: MMM1_PLB cell viability assay (AID 1918976); note: nearly all actives have a fitted effect of over 35% in size
Procedure, shortened: as §3

[15] = Quantitative High-Throughput drug screen in 47 multiple myeloma cell lines against the NCATS MIPE library collection: LP1_DSMZ cell viability assay (AID 1918982); note: nearly all actives have a fitted effect of over 35% in size
Procedure, shortened: as §3

[16] = Quantitative High-Throughput drug screen in 47 multiple myeloma cell lines against the NCATS MIPE library collection: L363_DSMZ cell viability assay (AID 1918984); settings: L363 myeloma viability, CellTiter-Glo ATP luminescence, 48 h; viability (% of control): at 45.8 µM (top of the series); note: nearly all actives have a fitted effect of over 40% in size
Procedure, shortened: as §3

[17] = Quantitative High-Throughput drug screen in 47 multiple myeloma cell lines against the NCATS MIPE library collection: KMS34_JCRB cell viability assay (AID 1918985); note: nearly all actives have a fitted effect of over 40% in size
Procedure, shortened: as §3

[18] = Quantitative High-Throughput drug screen in 47 multiple myeloma cell lines against the NCATS MIPE library collection: OCIMY5_PLB cell viability assay (AID 1918988); note: nearly all actives have a fitted effect of over 65% in size
Procedure, shortened: as §3

[19] = Quantitative High-Throughput drug screen in 47 multiple myeloma cell lines against the NCATS MIPE library collection: SKMM1_PLB cell viability assay (AID 1919863); settings: SKMM1 myeloma viability, CellTiter-Glo ATP, 48 h; viability: hits give low values; note: nearly all actives have a fitted effect of over 35% in size
Procedure, shortened: as §3

[20] = Quantitative High-Throughput drug screen in 47 multiple myeloma cell lines against the NCATS MIPE library collection: U266_ATCC cell viability assay (AID 1919864); note: nearly all actives have a fitted effect of over 35% in size
Procedure, shortened: as §3
Potency is the fitted concentration of half-maximal effect.

Row | Compound | Potency [1] | Potency [2] | Potency [3] | Potency [4] | Potency [5] | Potency [6] | Potency [7] | Potency [8] | Potency [9] | Potency [10] | Potency [11] | Potency [12] | Potency [13] | Potency [14] | Potency [15] | Potency [16] | Potency [17] | Potency [18] | Potency [19] | Potency [20]
1 | N#CC(c1ccc(Cl)cc1)c1c(Cl)cc(-n2ncc(=O)[nH]c2=O)cc1Cl (stereo not given) | 20.9 µM (active) | 13.2 µM (active) | 3.72 µM (active) | 0.235 µM (active) | inactive | inactive | 18.7 µM (active) | inactive | 20.9 µM (active) | 2.64 µM (active) | inactive | 4.69 µM (active) | 5.9 µM (active) |  |  |  |  |  |  | 
2 | Cc1ccccc1-n1c(Cn2nc(-c3cccc(O)c3)c3c(N)ncnc32)nc2cccc(C)c2c1=O | 8.33 µM (active) | 0.935 µM (active) | 5.26 µM (active) |  | 11.8 µM (active) | 5.9 µM (active) | 14.8 µM (active) |  | 1.32 µM (active) | 9.35 µM (active) |  | 2.96 µM (active) | 2.35 µM (active) | 18.7 µM (active) | 11.8 µM (active) | 2.35 µM (active) | 3.32 µM (active) | 10.5 µM (active) | 8.33 µM (active) | 
3 | COc1cc2ncnc(Nc3cc(Br)c(O)c(Br)c3)c2cc1OC | 0.0019 µM (active) | 6.62 µM (active) | 0.0023 µM (active) |  | inactive | inactive | inactive |  | 0.0026 µM (active) | 0.0418 µM (active) | 1.48 µM (active) | 0.0042 µM (active) | 2.35 µM (active) |  |  |  | 6.62 µM (active) | 0.0023 µM (active) | 0.0469 µM (active) | 
4 | CC(C)CN(C[C@@H](O)[C@H](Cc1ccccc1)NC(=O)O[C@H]1CO[C@H]2OCC[C@H]21)S(=O)(=O)c1ccc(N)cc1 | 20.9 µM (active) | inactive | 2.96 µM (active) |  | 3.32 µM (active) | inactive |  | inactive | 2.35 µM (active) | 1.32 µM (active) | 20.9 µM (active) | 2.96 µM (active) |  | 20.9 µM (active) | 3.72 µM (active) |  | inactive | 2.35 µM (active) |  | 
5 | CNC1CCC(N(Cc2cccc(-c3ccncc3)c2)C(=O)c2sc3ccccc3c2Cl)CC1 (stereo not given) | 18.7 µM (active) | 8.33 µM (active) | 5.26 µM (active) |  | 20.9 µM (active) | 16.6 µM (active) | 10.5 µM (active) | 23.5 µM (active) | 20.9 µM (active) | 18.7 µM (active) |  | 10.5 µM (active) |  | 20.9 µM (active) | 26.4 µM (active) |  |  | 18.7 µM (active) | 18.7 µM (active) | 16.6 µM (active)
6 | COc1c(C)c2c(c(O)c1CC=C(C)CCC(=O)OCCN1CCOCC1)C(=O)OC2 | 4.18 µM (active) | 3.72 µM (active) | inactive |  | inactive | 2.96 µM (active) |  | 10.5 µM (active) | 6.62 µM (active) | 11.8 µM (active) | 4.69 µM (active) | 3.72 µM (active) |  |  | 6.62 µM (active) |  | 5.9 µM (active) | 5.26 µM (active) | 4.18 µM (active) | 
7 | COc1nccc(-c2c(-c3ccc(F)cc3)ncn2C2CCNCC2)n1 | 20.9 µM (active) | inactive | inactive |  | inactive |  |  |  |  |  | 13.2 µM (active) |  |  | 13.2 µM (active) | inactive |  |  | 16.6 µM (active) | 9.35 µM (active) | inactive
8 | CCN(CC)CCCCNc1nc2cc(Cl)c(Cl)cc2nc1-c1ccc(-c2cccs2)s1 | 16.6 µM (active) | 6.62 µM (active) | 4.69 µM (active) |  | 13.2 µM (active) | 8.33 µM (active) | 7.43 µM (active) | 14.8 µM (active) | 11.8 µM (active) | 9.35 µM (active) | 18.7 µM (active) |  | 5.9 µM (active) | 9.35 µM (active) | 8.33 µM (active) |  | 16.6 µM (active) | 7.43 µM (active) |  | 23.5 µM (active)
9 | Nc1[nH]nc2nnc(-c3c(-c4ccccc4)nn4ccccc34)cc12 | inactive | 2.35 µM (active) | 2.09 µM (active) |  | inactive |  | 3.72 µM (active) |  | 0.264 µM (active) | 23.5 µM (active) |  | 0.209 µM (active) | 5.26 µM (active) |  | inactive | 2.64 µM (active) |  | 20.9 µM (active) |  | 5.26 µM (active)
10 | O=C(Nc1ccc(OC(F)(F)F)cc1)c1sccc1NCc1ccnc2ccccc12 | 14.8 µM (active) | 18.7 µM (active) | 3.72 µM (active) |  | 18.7 µM (active) |  | 20.9 µM (active) |  | 20.9 µM (active) | 20.9 µM (active) | 20.9 µM (active) | 16.6 µM (active) | 20.9 µM (active) | 16.6 µM (active) | 20.9 µM (active) |  | 10.5 µM (active) | 2.96 µM (active) | 18.7 µM (active) | 
